Compounds with a hit are over-represented: about 9.2% of the library has one in this group of screens.
FLuc counter – counter-screen for miR-21 project: firefly luciferase inhibitors or activators. purified FLuc, Km substrates, luminescence inhibition. Potency, µM (series often up to 57.5 µM), for the others: at the highest dose activity change, negative = inhibition, usual class: inhibitors. 360,000 compounds, 6.9% hits. AID 588342;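 note: plate controls were vehicle for no effect and reference inhibitor for full effect; nearly all actives have a fitted effect of over 55% in size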
Target sequence (P08659 whole entry, looked up): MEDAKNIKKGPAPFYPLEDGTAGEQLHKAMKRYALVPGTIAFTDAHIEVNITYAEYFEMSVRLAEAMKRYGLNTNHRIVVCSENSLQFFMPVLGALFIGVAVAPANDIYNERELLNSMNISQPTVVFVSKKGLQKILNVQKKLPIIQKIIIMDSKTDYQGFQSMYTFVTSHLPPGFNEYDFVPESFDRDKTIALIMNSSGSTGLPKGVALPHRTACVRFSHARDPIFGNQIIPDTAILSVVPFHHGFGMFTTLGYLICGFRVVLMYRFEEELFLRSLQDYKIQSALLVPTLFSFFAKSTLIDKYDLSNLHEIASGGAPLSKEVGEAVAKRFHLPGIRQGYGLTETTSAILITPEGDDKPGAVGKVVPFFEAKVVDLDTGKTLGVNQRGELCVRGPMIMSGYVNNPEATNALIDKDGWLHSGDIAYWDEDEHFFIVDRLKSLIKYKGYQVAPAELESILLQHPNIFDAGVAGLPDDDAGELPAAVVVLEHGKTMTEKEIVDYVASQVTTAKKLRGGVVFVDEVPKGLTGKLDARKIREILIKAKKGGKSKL
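Biochemical qHTS of compounds, final roughly 60 µM downward over six points, against 10 nM purified firefly luciferase using Km concentrations of substrates (10 uM D-luciferin, 10 uM ATP) in Tris acetate pH 7.5 buffer; luminescence output.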
Rab9 promoter act – activators of Rab9 promoter. Potency, µM (doses to about 9.22 µM), for inactives: at the top dose activation, negative = inhibition, most hits filed as activators. 320,000 compounds, 2.8% hits. Huh7 Rab9 promoter-luciferase reporter, luminescence, 24 h; note: % of control where 0% means no effect; nearly all actives have a fitted effect of over 60% in size
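Cell-based reporter: Huh7 stable for Rab9 promoter-driven luciferase, plated in reduced-serum medium with 10% FBS at 1500 cells/well, compound-treated 24 h at 37 °C, luminescence read after 10 min reagent.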
ELG1 repair inh – blocks ELG1-dependent DNA repair in HEK293T cells; HEK293T ELG1-luciferase reporter, luminescence, 16 h; DNA damage induced by 5-fluorouridine; Potency, µM (series often up to 46.1 µM), for the others: top-dose activity change, negative = inhibition, usual class: inhibitors; 330,000 compounds, 2.3% hits; note: % is set by controls: 0 for no effect and ±100 for the full control effect; nearly all actives have a fitted effect of over 55% in size
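Cells (2,000 per well) received 5-fluorouridine plus test compound or DMSO and were incubated 16 hr at 37 °C, 5% CO2. Luciferase activity was read by luminescence 30 min after ONE-Glo addition; signal suppression marked inhibition of damage-induced ELG1 function.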
SMN2 splice up – SMN2 splice variant enhancement; 210,000 compounds, 2.8% hits; AID 1458; HEK293 SMN2-luciferase splicing reporter, luminescence, 30-36 h; Potency, µM (titrated, usually from 46.1 µM), inactives show at the highest dose activity change, positive = activation, usual class: activators; note: % of control where 0% means no effect; nearly all actives have a fitted effect of over 55% in size
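HEK293 cells carry an SMN2 minigene-luciferase reporter in which exon 7 inclusion puts luciferase in frame. Cells were seeded at 2000 cells/well, attached for 10-12 hours, then exposed to compounds for 30-36 hours at 37C before ONE-Glo luminescence.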
NPC1 prom act – NPC1 promoter activation; Huh7 NPC1 promoter luciferase reporter, 24 h; Potency, µM (titrated, usually from 9.22 µM), for the others: at the highest dose activation, hits mostly activators; AID 485313; 320,000 compounds, 2.4% hits; note: % of control where 0% means no effect; nearly all actives have a fitted effect of over 60% in size
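Luminescence from an NPC1 promoter-driven luciferase reporter in stably transfected Huh7 cells was measured after 24 h compound treatment at 37 °C, followed by 10 min ambient incubation with luciferase detection reagent.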
ELG1 genotoxic – induces genotoxicity in HEK293T cells with luciferase-tagged ELG1. HEK293T ELG1-luciferase reporter, luminescence, 16 h. Potency, µM (series often up to 46 µM), without a hit: at the highest dose activity change, positive = activation, usual class: activators. 330,000 compounds, 1.3% hits. AID 504466; note: % of control where 0% means no effect; nearly all actives have a fitted effect of over 60% in size
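DMSO vehicle served as control against compound-treated ELG1-luciferase HEK293T cells; exposure lasted 16 hr at 37 °C and 5% CO2, followed by ONE-Glo luminescence detection after 30 min.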
* = called active by the depositor; ? = inconclusive; · = not tested or not shown; [ ] = remark or other dose. Calls come from the whole dose curve; as a rule, active = well fitted curve in the direction sought with a large enough effect; inconclusive = small, poorly fitted or top-dose-only effect, or another doubt; inactive = no such curve, though single readings can be large; an effect the other way counts as inactive or inconclusive. Potency is the fitted concentration of half-maximal effect.

SMILES	FLuc counter	Rab9 promoter act	ELG1 repair inh	SMN2 splice up	NPC1 prom act	ELG1 genotoxic
O=[N+]([O-])c1cc(S(=O)(=O)NCCN2CCOCC2)ccc1Cl	0%	0%	1%	·	1%	3%
Cc1ccccc1-n1c(SCC(=O)c2c(N)n(C)c(=O)n(C)c2=O)nnc1-c1cccnc1	3%	-5%	?	-14%	-2%	-8%
CCOC(=O)N1CCC(NC(=O)CCc2nc(-c3ccc(C)cc3)no2)CC1	-9%	11%	13µM*	-11%	5%	-13%
O=Cc1c[nH]c2ccc(OCc3ccccc3)cc12	?	0%	?	·	0%	6%
O=C(O)c1ccc(/C=C/C(=O)c2ccc3c(c2)OCCCO3)cc1	0.076µM*	?	?	·	?	?
COc1ccccc1CN(Cc1cc2c(C)ccc(C)c2[nH]c1=O)Cc1nnnn1Cc1ccco1	3%	-1%	18µM*	-21%	0%	-34%
COc1ccc(NC(=O)c2cc(-c3ccc(C)o3)nc3ccccc23)cc1OC	0.95µM*	?	15µM*	-23%	19%	4%
N#Cc1ccc(C(=O)Nc2nnc(-c3ccco3)o2)cc1	?	8%	16µM*	-29%	2%	-1%
COc1ccc(-n2nc(C(=O)NCC(=O)N3CCCC(C)C3)c3ccccc3c2=O)cc1 (stereo not drawn)	5.4µM*	17%	1%	·	-24%	-6%
O=C(NCCc1ccccc1)C1=COCCO1	17µM*	3.2µM*	?	·	2.5µM*	?
COc1ccccc1NC(=O)Cn1cc(C(=O)c2ccncc2)c(=O)c2cc(C)ccc21	-5%	·	·	·	·	·
CC(C)(C)n1cnc2cc(NCc3ccc(Br)cc3)ccc21	6.7µM*	2µM*	?	·	3.5µM*	?
C=CC(=O)Nc1ccc(Nc2nc(NC3CCC(N(C)C)CC3)nc3c2ncn3C(C)C)cc1 (stereo not drawn)	·	·	2.3µM*	·	·	1%
COC(=O)CSc1nnc(NC(=O)c2ccc3c(c2)OCO3)s1	0.54µM*	?	?	·	26%	15µM*
CC(=O)Nc1sc(N/N=C/c2ccccc2F)nc1-c1ccc(C)cc1	7.6µM*	10%	0%	·	1%	-2%
Cc1ccc(Nc2n[nH]c(C)c2[N+](=O)[O-])cc1	19µM*	3.5µM*	?	18µM*	2.8µM*	19%
COC(=O)Cc1ccc(NC(=S)N2CCN(c3ccc(OC)cc3)CC2)cc1	5%	-2%	-14%	-46%	-2%	-4%
COc1ccc(C2CC(c3ccc4ccccc4c3)=NN2C(=O)CN2CCC(C(N)=O)CC2)cc1 (stereo not drawn)	?	?	-13%	-102%	16%	-11%
CN(C)c1ccccc1C(=O)c1ccccc1N(C)C	19µM*	-11%	?	5µM*	-12%	21µM*
CCc1cccc(C)c1NC(=O)CN1C(=O)c2cccc3cccc1c23	1%	·	·	-7%	·	·
Fc1ccc(-c2cn3cc(Cc4ccccc4)sc3n2)cc1	0.12µM*	·	·	6.3µM*	·	·
O=C(Nc1ccc(NC(=O)c2cccs2)c(Cl)c1)c1ccco1	?	-5%	-24%	·	0%	-2%
O=C(CSc1ncccc1-c1nc2ccccc2[nH]1)N1CCCCC1	17µM*	12%	?	5%	10%	15%
CCOC(=O)c1cc(-c2ccccc2C)nn1Cc1cc(CC)no1	17µM*	26%	?	·	17%	7%
O=C(Cn1c(=O)c2cccn2c2cccnc21)NCc1cccc(F)c1	1%	·	·	·	·	·
SMILES	FLuc counter	Rab9 promoter act	ELG1 repair inh	SMN2 splice up	NPC1 prom act	ELG1 genotoxic
COc1ccc(N=Cc2c(O)[nH]c3ccccc23)cc1	2.7µM*	1.6µM*	?	13µM*	1.6µM*	?
CCOc1ccc(-c2cc(-c3nc(-c4ccc(OC)c(OC)c4)no3)[nH]n2)cc1	19µM*	·	·	·	·	·
NNC(=O)c1ccc2ccccc2n1	-5%	1%	?	13%	1%	1%
CC(C)OC(=O)c1c2c(n3ccccc13)C(=O)c1ccccc1C2=O	-7%	19%	18µM*	1%	-3%	-4%
O=C(O)c1ccccc1C(=O)c1ccc(-c2ccccc2)cc1	21µM*	1%[1.84 µM]	?	·	13%	5%
CCc1ccc(NC(=O)Nc2ccsc2C(=O)OC)cc1	0.34µM*	?	?	·	17%	2.1µM*
O=C(Cc1ccccc1)N1CCCC(c2nc(-c3ccc(S(=O)(=O)N4CCCC4)cc3)no2)C1 (stereo not drawn)	6%	1%	?	-45%	-5%	-15%
Cc1nnc(SCC(=O)Nc2ccccc2)c2ccccc12	17µM*	13%	13%	·	22%	-2%
Oc1ccc(N=Nc2ccc3c(c2)OCCO3)c(O)c1	1.2µM*	1.1µM*	?	·	1.3µM*	?
COc1ccc(-c2nc3ccccc3s2)cc1NC(=O)c1cc2ccccc2o1	-1%	·	·	-3%	·	·
O=C(CSc1ccc2ccccc2n1)c1ccc2c(c1)OCO2	?	16%	?	-42%	16%	21µM*
CCSC[C@@H](N)C(=O)O	·	·	·	-11%[9.22 µM]	·	·
Cc1ccc(-c2nc3sc(CCNC(=O)c4ccc(Br)o4)c(C)n3n2)cc1	11µM*	·	·	·	·	·
CCOc1cccc(C2c3[nH]c4ccccc4c3CCN2C(=O)CSc2ccccc2)c1 (stereo not drawn)	-3%	·	·	·	·	·
CCC(=O)N1CCN(c2nc3ccc(Br)cc3s2)CC1	15µM*	?	?	·	?	?
Cc1ccc2oc(-c3ccc(NC(=O)CCC(=O)O)cc3)nc2c1	2.4µM*	·	·	11µM*	·	·
COc1ccc(/C=N/Nc2cc(C)nc(-n3nc(C)cc3C)n2)cc1	17µM*	-15%	8.2µM*	-114%	-3%	-10%
COc1cc(Cl)c(C)cc1NC(=O)CCCN1C(=O)C(c2ccccc2)Oc2cccnc21 (stereo not drawn)	-11%	·	·	·	·	·
Cc1ccc(Cl)cc1N1CCN(C(=O)c2ccc(C)c(-n3c(C)nc4cccnc43)c2)CC1	-8%	·	·	·	·	·
O=C(N/C=C/c1ccccc1)Nc1ccc(Cl)cc1	6.7µM*	4.5µM*	?	?	3.5µM*	?
C=C1C[C@@]23CC4C5[C@@]6(C)C[C@H](O)C[C@@]57C2[C@H](O)[C@@H]1[C@H](O)[C@H]3[C@H]7N4C6	·	·	·	8%	·	·
COC(=O)N/N=C/c1cccc(OCCSc2ccc(Cl)cc2)c1	-27%	27%	0%	11µM*	?	1%
Cc1ccc(N(C(=O)c2csnn2)C(C(=O)NC2CCCCC2)c2ccncc2)cc1 (stereo not drawn)	-2%	4%	7%	·	-9%	6%
